# Only some compounds are listed: those with a hit (about 1.8% of all), similar ones and a draw of the others.
# Myeloid diff 2 – induction of myeloid progenitor differentiation, primary screen, cell-based, flow cytometry, MLPCN library; calls only at 10 µM; ER-HoxA9 myeloid progenitors, lysozyme-GFP differentiation; 360,000 tested, 1% active;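 active = normalized GFP-positive differentiation at or above the plate's own cutoff, the solvent-only control mean plus 3 SD; inconclusive = no clear call, values can overlap the other calls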;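 also: cells exposed to compound for four days before flow analysis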
# Granule exo inh – LAMP-1 surface exposure blockers, TALL-104 cells – cell-based, flow cytometry, MLPCN library, primary screen. AID 651702, 2012. TALL-104 LAMP-1 surface exposure; cells stimulated with thapsigargin and PMA. inhibition, % at 10 µM. 360,000 tested, 0.66% active;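 active = inhibition above about 55%, limit read from the data; inconclusive = no clear call, values can overlap the other calls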
# NPR1 activator – GC-A stimulated cGMP production enhancers – HEK293 GC-A cells, cGMP TR-FRET, EC30 ANP, primary screen; Atrial natriuretic peptide receptor 1 (Homo sapiens), P16066; 0% at EC30 ANP, 100% saturating ANP; activation, % at 10 µM; 370,000 tested, 0.14% active; in the data active = activation above about 40%
# Target sequence (P16066 whole entry, looked up): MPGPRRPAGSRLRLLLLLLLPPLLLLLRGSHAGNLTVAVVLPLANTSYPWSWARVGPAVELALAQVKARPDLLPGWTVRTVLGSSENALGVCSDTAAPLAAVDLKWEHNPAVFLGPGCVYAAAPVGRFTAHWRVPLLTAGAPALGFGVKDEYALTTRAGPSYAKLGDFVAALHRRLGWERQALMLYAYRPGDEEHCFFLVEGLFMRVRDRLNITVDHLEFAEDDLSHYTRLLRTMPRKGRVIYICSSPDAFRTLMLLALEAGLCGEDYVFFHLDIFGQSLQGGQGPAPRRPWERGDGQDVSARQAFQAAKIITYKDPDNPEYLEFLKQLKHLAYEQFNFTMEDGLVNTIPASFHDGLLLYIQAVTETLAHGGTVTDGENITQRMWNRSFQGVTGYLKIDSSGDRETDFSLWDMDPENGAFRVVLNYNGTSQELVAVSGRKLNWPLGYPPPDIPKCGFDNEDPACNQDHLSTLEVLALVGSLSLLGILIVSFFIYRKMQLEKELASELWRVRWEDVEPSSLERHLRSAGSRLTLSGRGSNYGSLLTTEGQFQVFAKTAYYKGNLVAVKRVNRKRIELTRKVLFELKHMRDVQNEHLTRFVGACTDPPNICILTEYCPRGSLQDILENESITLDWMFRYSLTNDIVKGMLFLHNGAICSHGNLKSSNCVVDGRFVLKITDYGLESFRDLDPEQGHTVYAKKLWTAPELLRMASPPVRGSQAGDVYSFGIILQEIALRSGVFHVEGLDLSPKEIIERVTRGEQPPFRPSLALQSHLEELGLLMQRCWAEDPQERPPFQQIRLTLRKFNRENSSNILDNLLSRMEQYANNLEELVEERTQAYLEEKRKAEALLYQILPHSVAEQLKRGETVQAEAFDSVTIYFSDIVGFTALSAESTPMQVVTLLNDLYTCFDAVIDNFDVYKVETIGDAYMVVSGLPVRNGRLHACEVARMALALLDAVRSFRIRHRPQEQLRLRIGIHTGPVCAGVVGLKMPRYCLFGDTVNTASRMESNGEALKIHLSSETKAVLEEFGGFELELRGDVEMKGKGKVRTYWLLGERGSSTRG
# GC-B act – human GC-B receptor activators, primary screen, HEK293 GC-B cells, cGMP TR-FRET, EC30 CNP; Atrial natriuretic peptide receptor 2 (Homo sapiens), P20594; 0% at EC30 CNP, 100% saturating CNP; activation, % at 10 µM; 370,000 tested, 0.11% active;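 active = activation at 10 µM reaching about 35% in either raw or pattern-adjusted values, limit read from the data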
# Active calls of the source: *; i = inactive; ? = inconclusive; · = no result given; + = active, no number.
SMILES,Myeloid diff 2,Granule exo inh,NPR1 activator,GC-B act
CCCCCCCCN1C(=O)[C@H](CC(=O)NCCCCc2ccccc2)C[C@@]2(C(=O)OC)CC(C)(C)CC=C12,i,0,-1,-2
COc1ccc(-n2c(NC(=O)c3ccco3)c(C#N)c3nc4ccccc4nc32)cc1,+,12,-1,-2
CCCn1c(N)c(C(=O)CSc2nc(C)nc3sc(C)c(C)c23)c(=O)[nH]c1=O,i,0,41*,-1
Cn1c(SCC(=O)Nc2ccc(C(=O)O)cc2)nnc1-c1ccccn1,·,·,1,2
CC(C)(C)OC(=O)N[C@@H](Cc1ccccc1)C(=O)N1CCC(C(=O)N[C@@H](CCC(N)=O)C(=O)O)CC1,i,-2,7,1
CCCCOc1ccc(S(=O)(=O)NC(=O)C2(C)CCN2C(=O)CCc2ccccc2)cc1 (centres undefined),i,-1,4,2
COc1ccc(Cc2nnc(NC(=O)c3ccc(OC)c(OC)c3)s2)cc1,i,-8,-2,3
Cc1csc(NC(=O)CSc2nc(C)nc3c2c(=O)n(C)c(=O)n3C)n1,i,3,28,37*
Cc1ccc(S(=O)(=O)/N=C2\C(=O)c3ccccc3C([O-])=C2n2cc[n+](CCC(C)C)c2)cc1,·,-6,·,·
O=C(Nc1nc2c(F)cc(F)cc2s1)C1CC1,i,0,67*,-2
CC1=C(C(=O)OCC(C)C)C(c2cccc(F)c2)N2C(=O)C(C)SC2=N1 (centres undefined),i,59*,-7,-10
COc1ccc(-c2csc(/C(C#N)=C\c3ccc(OC)c([N+](=O)[O-])c3)n2)cc1,i,3,6,-2
COC(=O)[C@H]1C[C@@]2(O)CN(S(=O)(=O)c3ccc(C)cc3)C[C@@]2(OC(=O)NCc2ccccc2F)C[C@H]1C(=O)OC,+,6,6,2
CC(CC(=O)c1ccc(F)cc1)N1CCN(c2ccccc2)CC1 (centres undefined),i,5,63*,1
Cc1ccc(CN2CCCCC(NC(=O)c3cccc([N+](=O)[O-])c3)C2=O)cc1 (centres undefined),·,·,0,0
C#CCOCCOCCOCCNc1nc(N2CCOCC2)nc(N2CCN(C(=O)CCCCCCCCCCNC(=O)[C@@H]([C@H](C)CC)n3cc(CCCCCN)nn3)CC2)n1,+,-8,5,1
CC1(C)CC(=O)C(C=Nc2ccc(N)cc2)=C(O)C1,+,-6,-2,-5
COc1ccc(S[C@]2(C(=O)N3CCOCC3)CC(=O)N(C(=O)CCc3ccccc3)[C@@H]2c2ccc(OC)cc2)cc1,·,·,1,3
Nc1cc(=O)n(Cc2ccccc2)c(N)c1C(=O)NCc1ccccc1,·,·,4,0
O=C(NCc1cccc2ccccc12)C1CCCN(c2nc3ccccc3o2)C1 (centres undefined),·,·,-1,6
COCCNC(=O)C1(C)CCCN(Cc2cc(-c3ccccc3)on2)C1 (centres undefined),i,4,-1,4
CCN(CC)CCCNC(=S)N1CCN(c2nc(-c3ccc(F)cc3)cs2)CC1,i,69*,2,-14
N#Cc1c(-c2ccccc2F)cc(C2CC2)nc1SCC(=O)c1cccs1,+,0,0,4
O=C1N=C(N2CCCC2)S/C1=C\c1ccccc1,+,-1,-10,-10
Cc1c2c(cc3c1[nH]c1ccccc13)C=NCC2,+,-2,-18,-8
SMILES,Myeloid diff 2,Granule exo inh,NPR1 activator,GC-B act
c1ccc(Cn2nnc3c(Nc4ccc5c(c4)OCO5)nc(C4CC4)nc32)cc1,i,1,34,41*
CC(=O)Nc1ccc(Nc2nc(C)c([N+](=O)[O-])c(Nc3ccccc3)n2)cc1,i,14,56*,58*
COC(=O)[C@]12C[C@H](CC(=O)N3CCN(C(=O)C4CC4)CC3)C(=O)N(Cc3ccco3)C1=C[C@H](COCc1ccccc1)O[C@@H]2C,·,·,1,-1
Cc1ccc(S(=O)(=O)N2CCCCC2)cc1NC(=O)c1cncc(Br)c1,i,12,-1,6
O=C1NCCN/C1=C\C(=O)c1ccc(F)cc1,i,-3,18,-1
COc1ccc(NCc2nnc(SCC(=O)Nc3ccc(OC)cc3OC)o2)cc1,i,2,-3,-5
CCN(CC)C(=O)CSc1nc2ccccc2c(=O)n1OC(C)C,+,2,-9,3
COc1ccc(OC)c(S(=O)(=O)Nc2ccc3c(c2)OCCO3)c1,i,5,-1,-3
O=C1CC(=O)N(C2CCCCC2)C(=O)N1c1ccccc1S(=O)(=O)Oc1ccccc1,+,4,5,-1
O=c1n(Cc2ccccc2Cl)c2sc3c(c2c2ncnn12)CCCC3,i,1,25,39*
CC12CCC(=O)N1C(C(=O)Nc1nc(-c3ccc(F)c(F)c3)cs1)CS2 (centres undefined),i,2,43*,3
CCOC(=O)C1=CCC(c2ccccc2)N(S(=O)(=O)c2ccccc2C)C1 (centres undefined),i,2,-8,-6
CN1CCN(c2ccccc2NC(=O)c2ccc(-c3ccc(Cl)c(Cl)c3)o2)CC1,i,17,-26,-17
CCCCCCN1C[C@H](n2cc(C3CC3)nn2)[C@@H](O)C[C@@H]1c1ccc(OC)cc1,i,2,-10,-11
Cc1nnc(SCC(=O)Nc2cccc(S(=O)(=O)N3CCCC3)c2)n1C1CC1,i,-8,4,3
CCCCCc1cc(=O)oc2c(C(CCN3CCCC(C)C3)c3ccc4c(c3)OCO4)c(OC)cc(OC)c12 (centres undefined),i,-6,-5,-4
COc1ccc(C2C(C#N)=C(N)SC(N)=C2C#N)cc1OC,+,-2,-2,2
CCN(CC)S(=O)(=O)c1ccc(N2CCCC2)c(NC(=O)Cc2ccc(OC)cc2)c1,i,-2,0,7
Cn1c(N)c(C(=O)Nc2cccc(Cl)c2)c(=O)n(C)c1=O,i,-8,47*,-6
O=C1N[C@@H](Cc2ccccc2)COC(=O)[C@H](Cc2ccc(F)cc2)CC/C=C/C[C@@H]1CC(=O)N(CCO)Cc1ccccc1,i,58*,-4,-2
Cc1cccc(C(=O)Nc2ccc(C(=O)N/N=C/c3ccc(C)o3)cc2)c1,?,6,2,0
COc1ccc(/C=C2/C(=O)N(c3c(F)c(F)c(F)c(F)c3F)N=C2C)cc1,i,-2,46*,24
N#CCCn1cc(/C=N/NC(N)=S)c(-c2ccc(Br)cc2)n1,i,-2,-8,55*
O=C(N/N=C/c1ccc(Cl)cc1Cl)c1n[nH]c2c1CCCC2,i,4,-2,-4
CCOC(=O)C(C(=O)OCC)c1cc(Br)c2noc3c2c1C(=O)c1ccccc1-3,?,98*,-47,-35
Cc1ccc(CN2CCC[C@]3(N[C@H](c4ccc(C(F)(F)F)cc4)[C@@H]4C(=O)N(Cc5ccccc5)C(=O)[C@@H]43)C2=O)cc1,i,2,2,5
COC(=O)[C@H](C)N(Cc1cn(Cc2ccccc2)nn1)S(=O)(=O)c1ccccc1Br,·,·,2,6
